# Measurements: the supplement of paper PMC8285479
# Counter-ions that a name gives are not always drawn. ± gives the standard deviation of the averaged measurements. In all, about 1,900 compounds were measured (“normalised cell viability (NPI; 0 = phenylarsine oxide control, 1 = DMSO control)”: median about 1, lowest 2% from about 0.039 on). The entries come from a sample that favours the lowest values as a whole.
# Test system: NCI-H1944
# Assay: normalised cell viability (NPI; 0 = phenylarsine oxide control, 1 = DMSO control) (fraction of DMSO control); NCI-H1944 is a non-small cell lung cancer line; higher = more viable cells (less compound toxicity)
# Conditions: 6 days
# [1] = glucocorticoid arm: hydrocortisone 2.75 uM co-treatment, compound 1 µM
# [2] = glucocorticoid arm: hydrocortisone 2.75 uM co-treatment, compound 5 µM
# [3] = glucocorticoid arm: hydrocortisone 2.75 uM pre-treated 2 days and continued, compound 1 µM
# [4] = glucocorticoid arm: hydrocortisone 2.75 uM pre-treated 2 days and continued, compound 5 µM
# [5] = glucocorticoid arm: vehicle, compound 1 µM
# [6] = glucocorticoid arm: vehicle, compound 5 µM
# 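Also: CTB read-out in 384-well plates, triplicate wells, NPI normalised per plate against 1 µM phenylarsine oxide (0) and 0.1% DMSO (1) controls.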
SMILES,normalised cell viability [1],normalised cell viability [2],normalised cell viability [3],normalised cell viability [4],normalised cell viability [5],normalised cell viability [6]
CC1(C)CCC(NC(=O)[C@@H](N)CCC(=O)O)CC1,0.979 ± 0.013,0.975 ± 0.016,0.999 ± 0.011,0.982 ± 0.046,0.9703 ± 0.0085,0.985 ± 0.012
OC(CCN1CCCCC1)(c1ccccc1)C1CCCCC1 (racemic) [DL-Trihexyphenidyl hydrochloride],0.99967 ± 0.00058,0.998 ± 0.013,1.03 ± 0.021,1.02 ± 0.011,0.995 ± 0.007,1.001 ± 0.0085
CC(C)(C(=O)O)c1ccc(C(O)CCCN2CCC(C(O)(c3ccccc3)c3ccccc3)CC2)cc1 (stereo unspecified) [Fexofenadine HCl],1.03 ± 0.01,1.02 ± 0.021,1.037 ± 0.0058,1.05 ± 0.011,0.999 ± 0.011,0.998 ± 0.01
CC(C)(C(=O)O)c1ccc(C(O)CCCN2CCC(C(O)(c3ccccc3)c3ccccc3)CC2)cc1 (stereo unspecified) [Fexofenadine hydrochloride],1.006 ± 0.0069,1 ± 0.013,0.997 ± 0.013,0.99 ± 0.01,1.003 ± 0.0058,0.9967 ± 0.0035
CC(C)(C)c1ccc(C(O)CCCN2CCC(C(O)(c3ccccc3)c3ccccc3)CC2)cc1 (stereo unspecified) [Terfenadine],0.997 ± 0.0027,0.9833 ± 0.0051,1.03 ± 0.017,1.03 ± 0.017,0.9927 ± 0.006,0.0387 ± 0.043
COc1ccc2c3n(c(=NC(=O)c4cccnc4)nc2c1OC)CCN3,0.911 ± 0.004,0.628 ± 0.018,0.901 ± 0.012,0.663 ± 0.033,0.9907 ± 0.0049,0.85 ± 0.029
O=C(Nc1cccc(Nc2ncc(Br)c(NCCc3cnc[nH]3)n2)c1)N1CCCC1,0.955 ± 0.015,0.805 ± 0.016,0.939 ± 0.0062,0.859 ± 0.02,0.917 ± 0.0095,0.635 ± 0.029
"CCCn1c(=O)c2[nH]c(-c3ccc(S(=O)(=O)O)cc3)nc2n(CCC)c1=O [1,3-Dipropyl-8-p-sulfophenylxanthine]",0.9873 ± 0.0049,0.99 ± 0.01,0.994 ± 0.01,0.986 ± 0.034,0.996 ± 0.016,0.996 ± 0.0061
Cc1cc(N)c2ccccc2[n+]1CCCCCCCCCC[n+]1c(C)cc(N)c2ccccc21 [Dequalinium chloride hydrate],0.888 ± 0.026,0.0383 ± 0.0062,0.963 ± 0.016,0.0385 ± 0.0016,0.991 ± 0.013,0.00579 ± 0.0022
OC[C@H]1O[C@@H](n2cnc3c2N=CNC[C@H]3O)C[C@@H]1O [Pentostatin],1.02 ± 0.011,1.01 ± 0.022,1.03 ± 0.011,1.04 ± 0.01,1.013 ± 0.0058,1.01 ± 0.011
N[C@@H](Cc1ccc(O)c(I)c1)C(=O)O [3-Iodo-L-tyrosine],0.982 ± 0.01,0.973 ± 0.035,0.991 ± 0.006,0.996 ± 0.066,0.999 ± 0.011,0.998 ± 0.01
N[C@H](CO)C(=O)O [D-Serine],1.013 ± 0.0058,1.04 ± 0.06,0.896 ± 0.27,1.02 ± 0.01,1.02,1.017 ± 0.0058
CN1CCc2cc(O)c(O)cc2C(c2ccccc2)C1 (stereo unspecified),1 ± 0.0087,1.02 ± 0.022,0.876 ± 0.23,1.01 ± 0.02,1.02,1.023 ± 0.0058
CCCS(=O)(=O)Nc1ccc(F)c(C(=O)c2c[nH]c3ncc(-c4ccc(Cl)cc4)cc23)c1F [vemurafenib],1.04 ± 0.011,1.14 ± 0.02,1.03 ± 0.01,1.08 ± 0.01,1.01 ± 0.01,1.037 ± 0.0058
COc1cc2nccc(Oc3ccc(NC(=O)Nc4ccc(F)cc4F)c(F)c3)c2cc1OC,1.05 ± 0.011,1.06 ± 0.01,1.037 ± 0.0058,1.04 ± 0.021,1.003 ± 0.0063,1.013 ± 0.0058
CCCS(=O)(=O)Nc1ccc(F)c(C(=O)c2c[nH]c3ncc(-c4ccc(Cl)cc4)cc23)c1F [Vemurafenib (PLX4032)],1.05 ± 0.011,0.997 ± 0.029,1.03,1.01 ± 0.026,1.017 ± 0.0058,1.007 ± 0.0058
COc1ncc(-c2ccc3nccc(-c4ccnnc4)c3c2)cc1NS(=O)(=O)c1ccc(F)cc1F,0.264 ± 0.0058,0.231 ± 0.027,0.365 ± 0.025,0.249 ± 0.02,0.0495 ± 0.0081,0.0214 ± 0.0013
"Nc1ncnc2c1ncn2[C@@H]1O[C@@H]2COP(=O)(O)O[C@H]2[C@H]1O [Adenosine 3',5'-cyclic monophosphate]",0.986 ± 0.014,0.9813 ± 0.007,0.998 ± 0.011,0.965 ± 0.019,0.991 ± 0.016,0.9797 ± 0.0074
NCc1c[nH]c(=S)n1[C@H]1CCc2c(F)cc(F)cc2C1 [Nepicastat (SYN-117) HCl],0.9937 ± 0.006,1,1.01 ± 0.022,0.98 ± 0.017,0.9937 ± 0.0085,0.9913 ± 0.0051
C=CC(=O)Nc1cc(Nc2nccc(-c3cn(C)c4ccccc34)n2)c(OC)cc1N(C)CCN(C)C,0.891 ± 0.003,0.842 ± 0.022,0.944 ± 0.015,0.916 ± 0.034,0.789 ± 0.028,0.762 ± 0.045
CC[C@@H]1SC2(CCN(C)CC2)NC1=O,1.02,1.01 ± 0.011,1.03 ± 0.029,1.02 ± 0.011,1.013 ± 0.0058,1.01 ± 0.012
Cc1ccc(S(=O)(=O)N[C@@H](Cc2ccccc2)C(=O)CCl)cc1 [N-p-Tosyl-L-phenylalanine chloromethyl ketone],0.9977 ± 0.0032,1.01 ± 0.028,0.868 ± 0.25,1.02 ± 0.015,1.007 ± 0.0058,0.691 ± 0.057
O=C(N[C@@H](Cc1ccccc1)C(=O)CCl)OCc1ccccc1 [Z-L-Phe chloromethyl ketone],1.03 ± 0.01,0.028 ± 0.0044,1.02 ± 0.016,1.075 ± 0.0071,1.03 ± 0.01,0.149 ± 0.086
CC(C)[C@H](NC(=O)OCc1ccccc1)C(=O)N[C@H](C=O)Cc1ccccc1,0.989 ± 0.011,0.987 ± 0.041,0.997 ± 0.0052,1.03 ± 0.085,1 ± 0.0087,1 ± 0.013
CC1=C(C(=O)OC2CCCCC2)C(c2ccc([N+](=O)[O-])cc2)C2=C(CC(C)(C)CC2=O)N1 (stereo unspecified),1.03 ± 0.025,1.02 ± 0.023,1.03 ± 0.015,1.02 ± 0.026,1.017 ± 0.0058,1.003 ± 0.0058
C/C=C1\C(=O)C[C@H]2[C@@H]3CCC4=CC(=O)CC[C@]4(C)[C@H]3CC[C@]12C [(Z)-Guggulsterone],0.9933 ± 0.0015,0.98 ± 0.031,0.994 ± 0.02,0.964 ± 0.029,0.9953 ± 0.0035,0.9887 ± 0.0091
